# In PubChem BioAssay AID504834 (National Center for Advancing Translational Sciences (NCATS), 2011):
# In all, about 320,000 compounds went through this assay and about 22,000 (6.9%) were called active. A call without a number means that no potency is given here. Inconclusive results (about 27%) are left out. The sample holds actives, similar compounds and a random draw of the others, so the mix is not that of the screen. Calls follow the shape of the dose curve; as a rule, active = well fitted inhibition curve with a large enough effect; inconclusive = small, poorly fitted or top-dose-only effect, or another doubt; inactive = no such curve, though single readings can be large or run the other way.
# Assay: Primary qHTS for delayed death inhibitors of the malarial parasite plastid, 96 hour incubation
# Conditions: P. falciparum luciferase reporter growth; series mostly up to 28.7 µM
# Outline: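 Erythrocytes infected with luciferase-expressing P. falciparum were dispensed at 2% hematocrit and 0.05% parasitemia (final), then incubated with compounds 96 hours at 37 C in 5% CO2. Luminescence after detection reagent addition reported growth.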
# Potency is read from the fitted curve at half-maximal effect.
row,SMILES,Potency
1,COc1cc2c(C(=O)O)c(C)n(C)c2c2ccccc12,inactive
2,CCC1S/C(=N/N=C/c2ccco2)NC1=O (stereo unspecified),inactive
3,Cc1cc(C)c(-c2csc(NC(=O)CCCc3nc4ccccc4c(=O)[nH]3)n2)c(C)c1,0.329 µM (active)
4,O=C(/C=C/c1ccccc1[N+](=O)[O-])OCC(=O)N1CCCC1,inactive
5,COc1ccc(NS(=O)(=O)c2ccc(Oc3c(C#N)cccc3C#N)cc2)cc1,inactive
6,Cc1ccc(C)c(SCc2nc3sc(C(=O)O)c(C)c3c(=O)[nH]2)c1,inactive
7,O=C(COc1ccc(S(=O)(=O)N2CCCCC2)cc1)NCc1ccccn1,inactive
8,Cc1cccc(N2CCN(C(=O)CCS(=O)(=O)c3ccc4c(c3)NC(=O)C(C)S4)CC2)c1C (stereo unspecified),inactive
9,CC(=O)Nc1ccc(SC[C@H](Cc2ccccc2)N2CC[C@@H](C)CCC2=O)cc1,3.29 µM (active)
10,COCCCNC(=O)Cn1c(=O)n(Cc2ccccc2Cl)c(=O)c2cc(OC)c(OC)cc21,inactive
11,COc1cc(C2C(C(=O)Nc3ccccc3OC)=C(C)Nc3ncnn32)ccc1O (stereo unspecified),inactive
12,O=C(Cc1cccc2ccccc12)Nc1ccc2oc(-c3ccccc3)nc2c1,inactive
13,CCn1c(SCC(=O)Nc2ccc3c(c2)OCCO3)nnc1C(C)C,inactive
14,CCCCCCCCCCOC(=O)Cn1c(COc2cccc(OC)c2)[n+](C)c2ccccc21,3.29 µM (active)
15,Cn1c(Nc2ccccc2)cc(=O)n(C)c1=O,inactive
16,COc1ccc(CC(=O)Nc2c(C(N)=O)oc3ccccc23)cc1,inactive
17,CN(C)S(=O)(=O)N1CCC(Oc2cccc(C(=O)NCCCC3CCCC3)c2)CC1,inactive
18,CN(C)C(=O)c1nc2ccc(Cl)cn2c1CNCc1cccc(OC(F)(F)F)c1,inactive
19,CC(=O)n1cc([C@@H]2C=C(C(=O)N3CCN(Cc4ccc5c(c4)OCO5)CC3)O[C@H](OCc3ccc(CO)cc3)C2)c2ccccc21,1.65 µM (active)
20,CCOc1ccc(NC(=O)CN(C)C(=O)CSc2ccccc2)cc1OCC,inactive
21,CC(=O)Nc1ccc(Nc2c3ccccc3nc3ccccc23)cc1,inactive
22,COc1ccc(CNC(=O)[C@H](Cc2c[nH]c3ccccc23)NC(C)=O)cc1OC,inactive
23,O=C(N/N=C/c1cccnc1)c1ccc(NC(=O)c2ccc(F)cc2)cc1,inactive
24,Cn1cc(CNC(=O)c2ccc(OC3CCN(Cc4ccccn4)CC3)cc2)cn1,inactive
25,Cc1cccc(Cn2c(N3CCN(c4ccccc4)CC3)nc3c2c(=O)n(C)c(=O)n3C)c1,inactive
26,Cc1ccccc1N1CCN(CCCN2C(=O)C3CCCCN3C2=O)CC1 (stereo unspecified),inactive

row,SMILES,Potency
1,CCCCCN(C(=O)CCC(=O)OCC(=O)NCc1ccc(OC)cc1)c1c(N)n(CCCC)c(=O)[nH]c1=O,inactive
2,Cc1ccc(/C=N/NC(=S)Nc2cccc(S(=O)(=O)N(C)C)c2)o1,6.57 µM (active)
3,COc1ccc2[nH]c(C(=O)N/N=C/c3cc(OC)c(OC)c(OC)c3)cc2c1,5.86 µM (active)
4,COc1ccc(NC(=O)CS(=O)(=O)c2ccccc2)cc1,inactive
5,CC(NS(=O)(=O)c1ccc(Cl)cc1)C(=O)Nc1ccc2c(c1)OCCO2 (stereo unspecified),inactive
6,COCCN1C(=O)N[C@@H](c2ccccc2)C(C(=O)OC)=C1C,inactive
7,CCOC(=O)N1CCC(C(N)=O)CC1,inactive
8,COc1ccc(C2CC(c3cccs3)=NN2c2ccc(F)cc2)cc1OC (stereo unspecified),inactive
9,c1ccc(-n2cccc2)c(N2CCCCC2)c1,inactive
10,Cc1cc2ccccc2n1CCC(=O)O,inactive
11,CC1CCN(S(=O)(=O)c2ccc3c(c2)n(C)c(=O)n3C)CC1,inactive
12,CN(C)C(=O)c1ccc(NC(=O)COC(=O)c2cc3c(s2)CCCCC3)cc1,inactive
13,O=S(=O)(NCC1CC1)c1ccc(F)c(Cl)c1,inactive
14,Cc1c(Cl)cccc1NC(=O)NCc1ccc(C)n1C,inactive
15,OC(c1ccc(Cl)cc1)C(CN1CCOCC1)c1ccccc1 (stereo unspecified),2.08 µM (active)
16,Fc1ccc(OCc2nn3c(Cn4nnc5ccccc54)nnc3s2)cc1,inactive
17,O=C(c1c(F)cccc1Cl)N1CCN(c2ccccn2)CC1,inactive
18,Cc1cccc(N(C(=O)Cn2nnc(-c3ccc(C)o3)n2)C(C(=O)NC2CCCC2)c2ccncc2)c1 (stereo unspecified),inactive
19,O=S(=O)(O)c1nc2ccccc2n1Cc1ccc(Cl)cc1Cl,inactive
20,COc1cc(C(=O)NC(=S)NCc2ccco2)cc(OC)c1OC,inactive
21,COc1ccc(Cl)cc1C(=O)NCc1cn(C)nc1C,inactive
22,NC(N)=N/N=C/c1ccc(Cl)c([N+](=O)[O-])c1,11.7 µM (active)
23,COc1ccc(CCN2C(=O)C3CC=C(C)CC3C2=O)cc1OC (stereo unspecified),inactive
24,O=C1/C(=C/c2ccc(F)cc2)SC(=S)N1CCCC(=O)N1CCCCC1CCO (stereo unspecified),6.57 µM (active)
25,CC(CC(=O)Nc1cc(C(F)(F)F)ccc1Cl)c1ccccc1 (stereo unspecified),inactive
